Laboratory results taken from PubChem BioAssay (NCI).
This is part of a sample that, as a whole, favours compounds with a hit. Of some 83,000 tested, about 20% had one in any assay.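 How to read the values: 0–100, growth inhibition (40 = 60% inhibited); 0, no net growth; -100 to 0, cell death (-40 = 40% of starting cells died; -100 = all dead).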 Values without a mark were called inactive. Activity calls are given as the source filed them. The calls were made as follows: active = growth percent below 10; inactive = the rest.

Tested on: MDA-MB-468 breast
Assay: NCI-60 one-dose screen, 48 h (100 = growth as untreated, 0 = no growth, -100 = all killed)
Conditions: 10 µM unless noted

Structure (SMILES)	growth
O=C1c2ccccc2-c2cn(Cc3ccccc3)c3cccc(c23)C1c1cccnc1 (stereo not given)	27.9%
O=C(CCl)Oc1ccc(OC(=O)CCl)cc1	78.4%
COc1ccc(C2c3ccc4ccccc4c3Oc3nc(C)[nH]c(=O)c32)cc1 (stereo not given)	111%
COC(=O)c1c2c(c(C)[n+]([O-])c1C)C(=O)C=C(NCc1ccc(Br)cc1)C2=O	-60.1% (active)
O=C(O)c1ccc(-n2cc(CNc3ccc(Cl)cc3)c(-c3ccccc3)n2)cc1	102%
S=C(N/N=C/c1ccccn1)Nc1ccccn1	-1.71% (active)
O=C(Nc1cc(F)cc2cccnc12)c1cnc(N2CCNCC2)cn1	-5.12% (active)
Cc1cc(C)c2c(n1)sc1c(Nc3ccc(Cl)cc3)ncnc12	19%
O=C(C[n+]1cccc2cc(Cl)ccc21)c1ccc2c(c1)CCCC2	9.66% (active)
Oc1ccc(CSc2nnc(-c3ccc(Br)cc3)o2)c2cccnc12	35.4%
CCSc1nc2scc(C)c2c(=O)[nH]1	110%
C=C1N(C)c2ccc(Cl)cc2C1(C)C	5.23% (active)
N#Cc1ccccc1-c1ccc(Cn2c(-c3cscn3)nc3c(Cl)cccc32)cc1	55.7%
C=CCN(C)C	102%
Oc1c(Cl)cc(Cl)c(Cl)c1CNCCNCc1c(O)c(Cl)cc(Cl)c1Cl	2.91% (active)
O=C(/C=C/c1cccc([N+](=O)[O-])c1)c1ccc(Nc2nc(N3CCCCC3)nc(N3CCCCC3)n2)cc1	121%
COc1cccc(C(=O)NCCNc2cc(-c3cn(-c4ccccc4)nc3-c3cccc(OC)c3)ccn2)c1	48.9%
C=CCn1c(SCC(=O)Nc2ccc(C(=O)/C=C/c3cc(OC)c(OC)c(OC)c3)cc2)nnc1-c1cc(-c2ccc(S(N)(=O)=O)cc2)nc2ccccc12	89.3%
COc1cc(-c2nc3ccc(C)cc3[nH]2)ccc1OCC(=O)N=Nc1c(O)[nH]c2ccc(Cl)cc12	-48.7% (active)
C=CCC(OC(C)=O)c1ccc(OC)c(OC)c1 (stereo not given)	125%

Structure (SMILES)	growth
COCCNCC(O)Cn1c2ccc(Cl)cc2c2cc(Cl)ccc21 (stereo not given)	-43.9% (active)
Cc1ccc(S(=O)(=O)n2cc(CNc3ccc(N4CCOCC4=O)cc3)c3ccccc32)cc1	-9.46% (active)
CCCCCCCCCCCCCCCCCC1=NC(C)(C)CN1CC(C)O (stereo not given)	115%
CN1CCC(=C2c3ccccc3C=Cc3ccccc32)CC1	36%
O=C1c2c(c3c4cccc(F)c4[nH]c3c3ccc4ccccc4c23)C(=O)N1O	54.3%
CCCCCCN1C=C/C(=C\C(=O)n2ccc3ccccc32)c2ccccc21	-12% (active)
N#Cc1cccc(/C(N)=N/C(N)=N/c2nc3ccccc3s2)c1	18.7%
CN1C(=O)N(C)C2Nn3c(s/c(=C\c4ccccc4)c3=O)=NC21 (stereo not given)	95.4%
Nc1nc2cc(O)ccc2n2cc3c(F)cccc3c12	18.6%
Cc1nc(NC(=O)NC2CCCCC2)sc1C(=O)NN	97.3%
O=C(c1ccc(O)cc1)[C@@H]1CN[C@@]2(C(=O)Nc3ccccc32)[C@H]1c1ccc(F)cc1	97.5%
O=S(=O)(Nc1ccc(Cl)c(C(F)(F)F)c1)c1ccc(-c2cnc(C3CC3)o2)cc1	-7.54% (active)
COC(=O)c1c(C)[nH]c(/C=C2\N=C(c3ccc[nH]3)C=C2OC)c1C	-69.4% (active)
N#Cc1c(-c2ccc(F)cc2)cc(-c2cccc(Cl)c2)[nH]c1=O	81.4%
O=C1NCN(c2ccccc2)C12CCN(CCCC(c1ccc(F)cc1)c1ccc(F)cc1)CC2	43%
Nc1c(Br)cc(Br)c2c1[nH]c(=O)c1ccccc12	-20.4% (active)
CN1CCN(Cc2ccc(NC(=O)c3[nH]ncc3Nc3ncnc4sc5c(c34)CCCC5)cc2)CC1	-58.7% (active)
CCCCC1CCCCN1C(=O)OCC (stereo not given)	114%
CCN1CCN(CC(=O)N2c3cccc4cccc(c34)N(C(=O)CN3CCN(CC)CC3)C2c2cn(-c3ccccc3)nc2-c2cccc([N+](=O)[O-])c2)CC1	-47.8% (active)
Cc1cccc(C)c1NCc1nnc(-c2ccco2)o1	100%
